# From PubChem BioAssay (NCATS)
# Values joined by “and” are separate entries in the source; they are usually repeats but may differ in a detail not shown here. Equal entries are not always repeated. A number with no mark means an inactive call. Records with an inconclusive call do not appear. Where a call stands in place of a potency, no number is given. Active and inactive are the calls of the source. Calls come from the whole dose curve; as a rule, active = well fitted curve in the direction sought with a large enough effect; inconclusive = small, poorly fitted or top-dose-only effect, or another doubt; inactive = no such curve, though single readings can be large; an effect the other way counts as inactive or inconclusive.
# How the values were obtained:
# [1] = molecular target: Glutathione peroxidase 1 (Homo sapiens) (UniProt P07203); assay: Primary qHTS Assay for Inhibitors of Recombinant Selenoprotein Glutathione Peroxidase 1 (GPX1) (AID 1845191); note: nearly all actives have a fitted effect of over 65% in size; note: potency is the fitted concentration of half-maximal effect
# Sequence of Glutathione peroxidase 1 (Homo sapiens) (P07203 whole entry, looked up): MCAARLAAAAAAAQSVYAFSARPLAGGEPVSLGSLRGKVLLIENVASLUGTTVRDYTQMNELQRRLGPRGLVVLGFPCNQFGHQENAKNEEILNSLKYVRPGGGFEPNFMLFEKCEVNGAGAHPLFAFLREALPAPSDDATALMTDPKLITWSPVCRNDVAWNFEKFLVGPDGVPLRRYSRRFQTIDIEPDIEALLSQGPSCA
# Procedure, shortened: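 NADPH consumption tracked by fluorescence at 340/450 nm between t=0 and t=15 min, room temperature. Final mix: 10 nM GPX1, 100 nM glutathione reductase, 1 mM GSH, 0.5 mM NADPH, 0.5 mM cumene hydroperoxide, 0.01% BSA; 30 min compound–enzyme preincubation.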
# [2] = molecular target: Phospholipid hydroperoxide glutathione peroxidase GPX4 (Homo sapiens) (UniProt P36969); assay: Primary qHTS Assay for Inhibitors of Recombinant Selenoprotein Glutathione Peroxidase 4 (GPX4) (AID 1845192); note: nearly all actives have a fitted effect of over 65% in size; note: potency is the fitted concentration of half-maximal effect; for activity change, negative = inhibition: series mostly up to about 50 µM
# Sequence of Phospholipid hydroperoxide glutathione peroxidase GPX4 (Homo sapiens) (P36969 whole entry, looked up): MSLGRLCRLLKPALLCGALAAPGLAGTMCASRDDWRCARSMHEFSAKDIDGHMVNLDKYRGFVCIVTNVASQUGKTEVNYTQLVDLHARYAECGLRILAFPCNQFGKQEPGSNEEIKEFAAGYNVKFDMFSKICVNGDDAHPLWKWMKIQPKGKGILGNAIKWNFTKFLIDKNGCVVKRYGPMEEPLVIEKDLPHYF
# Procedure, shortened: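 NADPH consumption followed by fluorescence at 340/450 nm, t=0 and after 15 min at room temperature. Reaction started with cumene hydroperoxide (0.5 mM final) after 30 min compound–GPX4 preincubation; final 200 nM GPX4, 100 nM GR, 1 mM GSH, 0.5 mM NADPH.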
# [3] = molecular target: Luciferin 4-monooxygenase (Photinus pyralis) (UniProt P08659); assay: Primary firefly luciferase (FLuc) qHTS assay for identification of artifact compounds. (AID 1845220); note: nearly all actives have a fitted effect of over 60% in size; for activity change, negative = inhibition: series mostly up to about 54 µM
# Procedure, shortened: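 Compounds sat 15 min at room temperature with 10 uM luciferin and 10 uM ATP (pH 7.6 Tris acetate). Firefly luciferase (10 nM final) was then added, and luminescence was read 5 min later. Data normalized to no-enzyme and DMSO controls were Hill-fitted.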
# [4] = Primary fluorescence-based thiol-reactive (MSTI) qHTS assay for identification of artifact compounds. (AID 1845221); note: nearly all actives have a fitted effect of over 65% in size; note: potency is the fitted concentration of half-maximal effect;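 for activity change, negative = thiol reactive: series mostly up to about 54 µM; thiol-reactive compounds lower the probe fluorescence signal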
# Procedure, shortened: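 In PBS pH 7.4 with 2% DMSO, each compound met 4 uM MSTI for one hour at ambient temperature, shielded from light, before fluorescence detection.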
# [5] = tested on: Nanoluciferase (engineered Oplophorus gracilirostris luciferase); assay: Primary Nanoluciferase (NLuc) qHTS assay for identification of artifact compounds. (AID 1845222); note: series mostly up to about 54 µM
# Procedure, shortened: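 Luminescence from secreted NLuc (filtered, 1:55-diluted S16 cell medium) read 5 min after Nano-Glo substrate; compounds preincubated 15 min, RT. Hill fits of inhibition normalized to DMSO and no-enzyme.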
structure (smiles),measurement,setting,value
CCN1CCCC1CNC(=O)c1cc(S(=O)(=O)CC)ccc1OC (stereo not given),Potency,[1],inactive
same,Potency,[2],inactive
C[C@@H]1COCCN1c1cc(=O)n2c(n1)N(Cc1cncc(Cl)c1)[C@H](C(F)(F)F)CC2,Potency,[1],inactive
same,Potency,[2],inactive
O=P(O)(O)OC(Cn1cncn1)(Cn1cncn1)c1ccc(F)cc1F,Potency,[1],inactive
same,Potency,[2],inactive
CC(C)(C)CC(=O)OCC(=O)[C@@]12OC(C)(C)O[C@@H]1C[C@H]1[C@@H]3CCC4=CC(=O)C=C[C@]4(C)[C@@]3(F)[C@@H](O)C[C@@]12C,Potency,[1],inactive
same,Potency,[2],inactive
Cc1[nH]c(/C=C2\C(=O)Nc3ccc(S(=O)(=O)N(C)c4cccc(Cl)c4)cc32)c(C)c1C(=O)N1CCN(C)CC1,Potency,[1],inactive
same,Potency,[2],inactive
same,Potency,[3],inactive
CCCCCCCCCCCCCCCC(=O)O[C@@H]1CC(C)=C(/C=C/C(C)=C/C=C/C(C)=C/C=C/C=C(C)/C=C/C=C(C)/C=C/C2=C(C)C[C@@H](OC(=O)CCCCCCCCCCCCCCC)CC2(C)C)C(C)(C)C1,Potency,[1],inactive
same,Potency,[2],1.26 µM (active)
COC1CC/C=C(\C)C(=O)Nc2cc(O)cc(c2)CC(C)CC(OC)C(O)C(C)/C=C(\C)C1OC(N)=O (stereo not given),Potency,[1],inactive
same,Potency,[2],inactive
same,Potency,[3],inactive
same,Potency,[4],inactive
same,Potency,[5],inactive
O=C(OCCO)c1ccccc1O,Potency,[1],inactive
same,Potency,[2],inactive
CCNC(=O)C#Cc1ccc2c(C(=Nc3ccc(CN(C)C)cc3)c3ccccc3)c(O)[nH]c2c1,Potency,[1],inactive
same,Potency,[2],inactive
same,Potency,[3],inactive
same,Potency,[4],inactive
same,Potency,[5],inactive
Cc1nc(Nc2cnn(C3CCNCC3)c2)nc2c1N(C)C(=O)c1cc3ccccc3cc1N2C,Potency,[1],inactive
same,Potency,[2],inactive
same,Potency,[3],inactive
same,Potency,[4],inactive
CC#CCC(C)[C@H](O)/C=C/[C@@H]1[C@H]2C/C(=C/CCCC(=O)O)C[C@H]2C[C@H]1O (stereo not given in full),Potency,[1],inactive
same,Potency,[2],inactive
CO/N=C(\C(=O)N[C@@H]1C(=O)N2C(C(=O)OCOC(=O)C(C)(C)C)=C(/C=C\c3scnc3C)CS[C@H]12)c1csc(N)n1,Potency,[1],4.53 µM (active)
same,Potency,[2],14.1 µM (active)
C=C1C(=O)OC2C1CCC1(C)C(O)CCC(=C)C21 (stereo not given),Potency,[1],inactive
same,Potency,[2],inactive
same,Potency,[3],inactive
same,Potency,[4],11.9 µM (active)
same,Potency,[5],inactive
Cc1[nH]cnc1C[C@H]1CCc2c(C)c3ccccc3n2C1=O,Potency,[1],inactive
same,Potency,[2],inactive
COc1cc(C[C@@H]2NCCc3cc(O)c(O)cc32)cc(OC)c1OC,Potency,[1],inactive
same,Potency,[2],inactive
C=Cc1ccccc1,Potency,[1],inactive
same,Potency,[2],inactive
CO[C@H]1[C@@H](O)[C@H](N)[C@@H](O[C@H]2O[C@H]([C@H](C)N)CC[C@H]2N)[C@H](O)[C@@H]1N(C)C(=O)CN,Potency,[1],inactive
same,Potency,[2],inactive
O=C(Cn1cnnn1)N[C@@H]1C(=O)N2C(C(=O)O)=C(CSc3nncs3)CS[C@H]12,Potency,[1],18 µM (active)
same,Potency,[2],inactive
O=C(O)c1ccc(N2C(=O)/C(=C/c3ccc(-c4ccc([N+](=O)[O-])cc4)o3)C=C2c2ccccc2)cc1,Potency,[1],inactive
same,Potency,[2],inactive
same,Potency,[3],inactive
same,Potency,[4],0.423 µM (active)
C[C@@H]1CN(CC(=O)N2CC(C)(C)c3ncc(Cc4ccc(F)cc4)cc32)[C@@H](CN2CCOC[C@H]2C)CN1,Potency,[1],inactive
same,Potency,[2],inactive
CN1CCN(C2CCN(C(=O)Nc3cc(Oc4ccc(NC(=O)C5(C(=O)Nc6ccc(F)cc6)CC5)c(F)c4)ccn3)CC2)CC1,Potency,[1],inactive
same,Potency,[2],inactive
same,Potency,[3],inactive
same,Potency,[4],inactive
same,Potency,[5],inactive
O=P(O)(O)C(O)(Cc1cnc2ccccn12)P(=O)(O)O,"activity, negative = inhibition",[1],-12.2% [at 0.4 µM]
same,"activity change, negative = inhibition",[2],0.142% [at 0.409 µM]
COc1cc(C(N)=O)nc(-c2ccccn2)c1O,Potency,[1],inactive
same,Potency,[2],inactive
same,Potency,[3],inactive
same,Potency,[4],23.8 µM (active)
same,Potency,[5],inactive
CC(CCC1(O)OC2CC3C4CC=C5C[C@@H](O[C@@H]6O[C@H](CO)[C@@H](O[C@@H]7O[C@@H](C)[C@H](O)[C@@H](O)[C@H]7O)[C@H](O)[C@H]6O[C@@H]6O[C@@H](C)[C@H](O)[C@@H](O)[C@H]6O)CC[C@]5(C)C4CC[C@]3(C)[C@@]2(O)[C@@H]1C)CO[C@@H]1O[C@H](CO)[C@@H](O)[C@H](O)[C@H]1O (stereo not given in full),Potency,[1],inactive
same,Potency,[2],inactive
same,outcome,[3],inactive [at 11.6 µM]
same,"activity change, negative = thiol reactive",[4],40.3% [at 11.5 µM]
same,"activity, negative = inhibition",[5],0% [at 11.6 µM]
Cc1ccc(C2(O)CCN(CCCC(=O)c3ccc(F)cc3)CC2)cc1,Potency,[1],inactive
same,Potency,[2],inactive
COc1cc(C#N)ccc1S(=O)(=O)Nc1ccc2c(c1)cc(C)c(=O)n2C,Potency,[1],inactive
same,Potency,[2],inactive
same,Potency,[3],inactive
same,Potency,[4],inactive
same,Potency,[5],inactive
COc1ccc(CCNCC(O)COc2cccc(C)c2)cc1OC (stereo not given),Potency,[1],inactive
same,Potency,[2],inactive
C=C1C(=O)OC2CC3(C)C(O)C(=O)C=C(C)C3CC12 (stereo not given),Potency,[1],inactive
same,Potency,[2],inactive
same,Potency,[3],inactive
same,Potency,[4],2.67 µM (active)
same,Potency,[5],inactive
CC(=O)O[C@H]1[C@H](O)C[C@@]2(C)C(CC[C@]3(C)C2CC=C2C4CC(C)(C)CC[C@]4(C(=O)O)CC[C@]23C)C1(C)C (stereo not given in full),Potency,[1],inactive
same,Potency,[2],inactive
same,Potency,[3],inactive
same,Potency,[4],inactive
same,Potency,[5],inactive
CN(C)CC1CCn2c(c(C3=C(c4cn(C)c5ccccc45)C(=O)NC3=O)c3ccccc32)C1 (stereo not given),Potency,[1],inactive
same,Potency,[2],inactive
same,Potency,[3],inactive
same,Potency,[4],inactive
CCN(CC)CCCS(=O)(=O)N[C@H](CCc1ccccc1)c1nc(Cc2ccc(Br)cc2)no1,Potency,[1],inactive
same,Potency,[2],inactive
same,Potency,[3],inactive
same,Potency,[4],inactive
same,Potency,[5],inactive
C1CNCCN1,Potency,[1],inactive
same,Potency,[2],inactive
Cc1cccc(C)c1N(CCCc1cccnc1)C(=O)C(C)N (stereo not given),Potency,[1],inactive
same,Potency,[2],inactive
CN1CCN(C2=Nc3ccccc3Cc3ccccc32)CC1,Potency,[1],inactive
same,Potency,[2],inactive
COc1ccc(C(=O)Nc2ccccc2CCC2CCCCN2C)cc1 (stereo not given),Potency,[1],inactive
same,Potency,[2],inactive
CC(=O)OC/C(=C/C(=O)O)CC[C@@H]1C(C=O)=CC[C@@H]2C(C)(C)CCC[C@@]12C,Potency,[1],inactive
same,Potency,[2],inactive
same,Potency,[3],inactive
same,Potency,[4],inactive
same,Potency,[5],inactive
O=S(=O)(O)Oc1ccc(C(c2ccc(OS(=O)(=O)O)cc2)c2ccccn2)cc1,Potency,[1],inactive
same,Potency,[2],inactive
Cc1nc(-c2cn3c(n2)-c2ccc(-c4cnn(C(C)(C)C(N)=O)c4)cc2OCC3)n(C(C)C)n1,Potency,[1],inactive
same,Potency,[2],14.3 µM (active) and 20.2 µM (active)
same,Potency,[3],inactive
same,Potency,[4],inactive
same,Potency,[5],inactive
CCOc1ccc(N=C(C)Nc2ccc(OCC)cc2)cc1,Potency,[1],inactive
same,Potency,[2],inactive
Nc1ncnc2c1c(-c1ccc(Oc3ccccc3)cc1)nn2[C@@H]1CCCNC1,Potency,[1],inactive
same,Potency,[2],inactive
same,Potency,[3],inactive
same,Potency,[4],inactive
same,Potency,[5],inactive
Cc1cc(NC(=O)c2cccc(NC(=O)/C=C/CN(C)C)c2)ccc1Nc1nccc(-c2cccnc2)n1,Potency,[1],inactive
same,Potency,[2],inactive
same,Potency,[3],inactive
same,Potency,[4],inactive
CC1OC2OC(=O)C3(C)CC4C5(CO5)C5=CC(=O)OC(C)(C)C5=CC(=O)C4(C)C(C1=O)C23 (stereo not given),Potency,[1],inactive
same,Potency,[2],inactive
same,Potency,[3],inactive
same,Potency,[4],1.03 µM (active)
same,Potency,[5],inactive
Cc1nnc(C[C@@H]2C=C(c3ccc(Cl)cc3)c3ccccc3-n3c(C)nnc32)o1,Potency,[1],inactive
same,Potency,[2],inactive
same,Potency,[3],inactive
same,Potency,[4],inactive
same,Potency,[5],inactive
Cc1c[nH]c2ncnc(N3CCC(CN)(C(=O)Nc4cccc(OC(=O)N(C)C)c4)CC3)c12,Potency,[1],inactive
same,Potency,[2],inactive
same,Potency,[3],inactive
same,Potency,[4],inactive
same,Potency,[5],inactive
C=C(C(=O)OC)[C@@H]1CC=C2C=CC(=O)[C@H](C)[C@@]2(C)C1,Potency,[1],inactive
same,Potency,[2],inactive
same,Potency,[3],inactive
same,Potency,[4],inactive
same,Potency,[5],inactive
